Among all 39,000 compounds or so, about 3,300 (8.5%) were called active. The entries come from a sample that favours actives as a whole.
Test system: HepG2
Experiment: cytotoxicity call (relative viability < 0.9)
Details: 10 µM

Q: How did the cytotoxicity call turn out when C[C@@H]1CN([C@H](C)CO)C(=O)Cc2cc(NC(=O)c3ccncc3)ccc2O[C@@H]1CN(C)Cc1ccncc1 was run?
A: inactive

Q: With COc1ccc(CN(C)C[C@H]2OCCCC[C@H](C)Oc3ccc(NC(=O)Nc4ccc(OC)cc4)cc3C(=O)N([C@H](C)CO)C[C@@H]2C)cc1 as the compound, how does the cytotoxicity call read?
A: active

Q: Which cytotoxicity call does the source give for C[C@@H]1CN([C@@H](C)CO)C(=O)Cc2cc(NC(=O)CCC(F)(F)F)ccc2O[C@H]1CN(C)Cc1ccc(Oc2ccccc2)cc1 here?
A: active

Q: For COc1ccc(NC(=O)Nc2ccc3c(c2)C(=O)N([C@H](C)CO)C[C@H](C)[C@H](CN(C)Cc2ccc4c(c2)OCO4)OCCCC[C@H](C)O3)cc1, which cytotoxicity call is on record?
A: active

Q: C[C@H]1CN([C@@H](C)CO)C(=O)c2cc(NC(=O)CCC(F)(F)F)ccc2O[C@@H]1CN(C)Cc1ccc(Oc2ccccc2)cc1 was tested. Which cytotoxicity call did it give?
A: inactive

Q: For O=C(/C=C/c1ccc(CNc2ccc([C@H]3O[C@@H](CSc4ccncc4)C[C@H](c4ccccc4)O3)cc2)cc1)NO, which cytotoxicity call is on record?
A: active

Q: Which cytotoxicity call does the source give for Cc1noc(C)c1S(=O)(=O)N(C)C[C@@H]1OCCCC[C@@H](C)Oc2ccc(N(C)C)cc2C(=O)N([C@H](C)CO)C[C@H]1C here?
A: inactive

Q: With Cc1ccc(S(=O)(=O)Nc2ccc3c(c2)C(=O)N([C@H](C)CO)C[C@@H](C)[C@H](CN(C)C(=O)NC(C)C)O3)cc1 as the compound, how does the cytotoxicity call read?
A: inactive

Q: Which cytotoxicity call does the source give for C[C@@H]1CCCCO[C@@H](CN(C)Cc2ccc(C(=O)Nc3ccccc3N)cc2)[C@@H](C)CN([C@H](C)CO)C(=O)c2cc(NC(=O)NC3CCCCC3)ccc2O1 here?
A: inactive

Q: How did the cytotoxicity call turn out when C[C@H]1CN([C@@H](C)CO)C(=O)c2cccc(NC(=O)C3CC3)c2O[C@@H]1CN(C)C(=O)Nc1ccc2c(c1)OCO2 was run?
A: inactive

Q: For Cc1ccc(S(=O)(=O)N(C)C[C@@H]2Oc3cc(C#Cc4ccncc4)ccc3S(=O)(=O)N([C@@H](C)CO)C[C@H]2C)cc1, which cytotoxicity call is on record?
A: active

Q: With COc1ccc(S(=O)(=O)N(C)C[C@@H]2Oc3ccc(NC(=O)Nc4cccc5ccccc45)cc3C(=O)N([C@H](C)CO)C[C@@H]2C)cc1 as the compound, how does the cytotoxicity call read?
A: inactive

Q: With Cc1noc(C)c1S(=O)(=O)Nc1ccc2c(c1)C(=O)N([C@@H](C)CO)C[C@H](C)[C@@H](CN(C)Cc1ccc(C(=O)Nc3ccccc3N)cc1)OCCCC[C@@H](C)O2 as the compound, how does the cytotoxicity call read?
A: inactive

Q: How did the cytotoxicity call turn out when O=C(CCCCCNC(=O)OCc1ccc(CO[C@H]2C[C@@H](c3coc4ccccc4c3=O)C=C(C(=O)N3CCN(Cc4ccccc4)CC3)O2)cc1)NO was run?
A: inactive

Q: C[C@H](CO)N1C[C@H](C)[C@@H](CN(C)Cc2ccc(-c3ccccc3)cc2)Oc2ccc(NC(=O)Cn3cnnn3)cc2CC1=O was tested. Which cytotoxicity call did it give?
A: inactive

Q: How did the cytotoxicity call turn out when CO[C@H](CN(C)S(=O)(=O)c1ccc(F)cc1)[C@@H](C)CN([C@H](C)CO)S(=O)(=O)c1cccc(Cl)c1 was run?
A: inactive

Q: Which cytotoxicity call does the source give for O=C1CCC(=O)NCC/C=C/CCN1 here?
A: inactive

Q: COCCOC(=O)N1C(=O)[C@@]2(c3cc(C#CCC(C(=O)OC)C(=O)OC)ccc31)[C@H](C(=O)N1CCCCCCC1)[C@H]1C(=O)O[C@H](c3ccccc3)[C@H](c3ccccc3)N1[C@@H]2c1ccc(OCCO)cc1 was tested. Which cytotoxicity call did it give?
A: inactive

Q: For CC(C[N+](C)(C)C)OC(N)=O.[Cl-] (configuration not stated), which cytotoxicity call is on record?
A: inactive

Q: Which cytotoxicity call does the source give for C[C@@H]1CN([C@@H](C)CO)C(=O)c2cc(NC(=O)Nc3ccccc3)ccc2O[C@@H](C)CCCCO[C@H]1CN(C)S(=O)(=O)c1cccc(F)c1 here?
A: inactive

Q: Which cytotoxicity call does the source give for C[C@H](CO)N1C[C@H](C)[C@H](CN(C)C(=O)Nc2ccc(C(F)(F)F)cc2)Oc2ncc(-c3ccc(C#N)cc3)cc2C1=O here?
A: inactive

Q: Which cytotoxicity call does the source give for C[C@@H]1CCCCO[C@@H](CN(C)Cc2ccc(Cl)c(Cl)c2)[C@H](C)CN([C@H](C)CO)C(=O)c2cc(N(C)C)ccc2O1 here?
A: active

Q: How did the cytotoxicity call turn out when C[C@H]1CCCCO[C@H](CN(C)C(=O)Nc2ccc(C(F)(F)F)cc2)[C@@H](C)CN([C@@H](C)CO)C(=O)c2cc(NC(=O)Nc3cccc4ccccc34)ccc2O1 was run?
A: inactive

Q: Which cytotoxicity call does the source give for C[C@H]1CCCCO[C@H](CN(C)CC2CC2)[C@@H](C)CN([C@@H](C)CO)C(=O)c2cc(NC(=O)Nc3ccccc3)ccc2O1 here?
A: inactive

Q: With COc1ccc(NC(=O)Nc2ccc3c(c2)CC(=O)N([C@@H](C)CO)C[C@@H](C)[C@H](CN(C)CC2CCCCC2)O3)cc1 as the compound, how does the cytotoxicity call read?
A: active

Q: For O=C(C[C@@H]1CC[C@@H]2[C@H](COC[C@@H](O)CN2C(=O)Nc2ccc(Cl)c(Cl)c2)O1)NCc1ccc(Cl)c(Cl)c1, which cytotoxicity call is on record?
A: inactive

Q: How did the cytotoxicity call turn out when C=CC[C@H](CC(=O)N(CCO)Cc1ccccc1)C(=O)N[C@H](COC(=O)[C@H](CC=C)CC(=O)OC(C)(C)C)Cc1c[nH]c2ccccc12 was run?
A: inactive

Q: COc1ccccc1CN1C(=O)c2ccccc2[C@](Cc2ccccc2I)(C(=O)NCCN2CCOCC2)[C@@H]1c1ccc(CO)cc1 was tested. Which cytotoxicity call did it give?
A: inactive

Q: CN(C)CC(=O)N1[C@@H]2c3ccc(C4=CCCC4)c(=O)n3C[C@H]1[C@H](CO)[C@H]2C(=O)NCC1CC1 was tested. Which cytotoxicity call did it give?
A: inactive

Q: How did the cytotoxicity call turn out when COc1ccc(NC(=O)Nc2ccc3c(c2)C(=O)N([C@H](C)CO)C[C@H](C)[C@@H](CN(C)Cc2ccc(C(=O)O)cc2)OCCCC[C@H](C)O3)cc1 was run?
A: inactive

Q: For C[C@H](CO)N1C[C@H](C)[C@@H](CN(C)S(=O)(=O)c2cccs2)OCCCC[C@H](C)Oc2ccc(NC(=O)Cc3ccccc3)cc2C1=O, which cytotoxicity call is on record?
A: inactive

Q: With Cc1noc(C)c1NC(=O)N(C)C[C@@H]1Oc2c(NC(=O)C3CC3)cccc2C(=O)N([C@H](C)CO)C[C@H]1C as the compound, how does the cytotoxicity call read?
A: inactive

Q: For Cn1cnc(S(=O)(=O)N[C@@H]2C=C[C@@H](CC(=O)NCC3CC3)O[C@H]2CO)c1, which cytotoxicity call is on record?
A: inactive

Q: How did the cytotoxicity call turn out when C[C@@H]1CN([C@@H](C)CO)C(=O)c2cccc(NC(=O)C3CCOCC3)c2O[C@H]1CN(C)Cc1ccccc1 was run?
A: inactive

Q: Cc1noc(N)c1C(=O)O was tested. Which cytotoxicity call did it give?
A: inactive

Q: How did the cytotoxicity call turn out when CC(=O)OC1CC2C(C)(C)C(O)CCC2(C)C2CCC3(C)C(c4ccoc4)OC(=O)C4OC43C12C (configuration not stated) was run?
A: inactive

Q: With CCC(=O)N1C[C@]2(C1)CN([C@H](CO)c1c2c2ccc(cc2n1C)OC)C(=O)CN1CCOCC1 as the compound, how does the cytotoxicity call read?
A: inactive

Q: Which cytotoxicity call does the source give for C[C@@H]1CN([C@@H](C)CO)C(=O)Cc2cc(NC(=O)Cn3cnnn3)ccc2O[C@H]1CN(C)S(=O)(=O)c1ccccc1 here?
A: inactive

Q: For Cc1csc2c(N3CCC(Cn4cc(C(C)(C)N)nn4)CC3)ncnc12, which cytotoxicity call is on record?
A: inactive
